Source: PubChem
Many of the other results were omitted from the sample, so hits are more common in it than they were.
Pf Dd2 inh: qHTS Primary assay for Inhibitors of Plasmodium falciparum Dd2 growth in vitro; P. falciparum Dd2 growth, SYBR Green, 72 h; Potency, µM (series often up to 28.9 µM), usual class: inhibitors; 4.3% of 120,000 active; active = well fitted inhibition curve with a large enough effect; also: nearly all actives have a fitted effect of over 65% in size
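Readout: SYBR Green fluorescence, 485 nm excitation, 535 nm emission, after ~16 h lysis at 37C. Before that, Dd2-infected red cells (2.5% hematocrit) grew 72 h with compound, 29 uM top final concentration.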
Each line names hits and unclear results; the compound was inactive in the other large screens.

O=C(Nc1ccc(C(F)(F)F)cc1)C(Cc1ccccc1)n1cccc1 (centres undefined)	Pf Dd2 inh 14µM
CCC(=O)N1C(C(=O)NC(C)C)COC12CCC(C)CC2 (centres undefined)	none
O=C(CSc1nc(=O)[nH]c2c1CCCC2)NCc1ccccc1	none
Cc1n[nH]c(C)c1CCC(=O)NCC1CCN(c2cc(-c3ccccc3)[nH]n2)CC1	none
CCN1CCCC1Cn1ccnc1-c1cc2n(n1)CCCNC2 (centres undefined)	none
CC(C)c1ccc(NC(=O)CSC2=Nc3ccccc3C3=NC(CCC(=O)NCc4ccc(F)cc4)C(=O)N23)cc1 (centres undefined)	none
CCCOc1ccc(CNC(=O)C(C)C2CCOCC2)cc1 (centres undefined)	none
O=C(c1cccnc1)N1CCCC2(C1)C(=NC1CCCC1)NC(=O)N2c1cc(F)cc(F)c1 (centres undefined)	none
Cn1nccc1CN1CCCC2(CNc3ccccc3[S+](=O)([O-])N2)C1 (centres undefined)	none
CN(C)C[C@@H]1CN(c2ccncn2)C[C@H]1NC(=O)Cn1c(=O)oc2ccccc21	none
Cc1nnc(N2CCCC(C(=O)NCc3ccccc3F)C2)c2nn(-c3ccc(Cl)cc3)c(C)c12 (centres undefined)	none
COc1ccc(OC)c(NC(=O)c2cccn2-c2nnc(N3CCCCC3)s2)c1	none
CCn1nccc1C(=O)N1CC(Oc2ccc(-c3nc(C)no3)cc2)C1	none
CCN1C(=O)c2ccccc2S(=O)c2ccc(C(=O)N3CCN(c4ccccc4OC)CC3)cc21 (centres undefined)	Pf Dd2 inh 5µM
O=C(CSC1=Nc2ccccc2C2=NC(CC(=O)NC3CCCCC3)C(=O)N12)Nc1ccc(F)cc1 (centres undefined)	none
N#Cc1ccc(C(=O)Nc2ccc3ncnc(N4CCCCC4)c3c2)cc1	none
CCN1c2cc(C(=O)NCc3ccc(C(C)C)cc3)ccc2C(=O)N2CCCCCC21 (centres undefined)	Pf Dd2 inh 11.2µM
COc1cccc(-c2nn3c(=O)cc(CN4CCN(C(=O)COc5ccccc5C)CC4)nc3s2)c1	Pf Dd2 inh 11µM
Cc1[nH]c2ccccc2c1SCCNC(=O)c1ccccc1F	none
O=C(Nc1cccc2ccccc12)O[C@@H]1CO[C@H]2[C@@H]1OC[C@@H]2n1nnnc1SC1CCCC1	none
Cc1ccc(C(=O)N2CCN(c3cc(C(F)(F)F)ncn3)CC2)cc1F	none
COc1ccc(S(=O)(=O)c2cn(Cc3ccccc3)c3cc(F)c(F)cc3c2=O)cc1	none
COCC1CN(C(=O)c2cc(Cl)ccc2OC)CC12CCNCC2 (centres undefined)	none
O=C(N[C@@H]1C[C@H](Cn2cc(C3CC3)nn2)[C@@H](O)[C@H]1O)c1ccc2c(c1)OCO2	none
CCOc1ccc(C2Cn3nnc(-c4nc(-c5ccc(OC)cc5)no4)c3CO2)cc1 (centres undefined)	none
CC1=C[C@@H](CNC(=O)c2cccnc2)[C@H](C(C)C)C[C@H]1CC(=O)NC1CCCC1	none
CC1(C)[C@H](Cc2cc(CCO)on2)C[C@@H]1N(S(C)(=O)=O)S(C)(=O)=O	none
CCC(=O)N1CCN(c2nc3c(s2)CC(C(=O)NCc2ccccc2)CC3)CC1 (centres undefined)	Pf Dd2 inh 7.9µM
Cc1ccc(C2C=C(c3ccc(Cl)cc3)Nc3nc(NS(=O)(=O)c4ccccc4)nn32)cc1 (centres undefined)	none
CS(=O)(=O)N1CCC(OC2CCN(C(=O)Cc3c[nH]c4ccccc34)CC2)CC1	none
COc1ccc(-c2nn(C)c3sc(C(=O)Nc4cccc(F)c4)cc23)cc1OC	Pf Dd2 inh 2.5µM
Cc1ccc(S(=O)(=O)c2nc(-c3ccccc3)oc2N2CCN(c3ccccc3)CC2)cc1	none
COc1ccc2[nH]cc(CCNC(=O)C3N(C(C)C)C(=O)C34CCCC4)c2c1 (centres undefined)	none
NC1CCc2nn(CC(=O)NCc3ccc(F)cc3Cl)c(=O)n2CC1 (centres undefined)	none
C[C@@H](NC(=O)c1cnccn1)c1onc(-c2cccnc2)c1C(=O)O	none
CNC(=O)c1c(NC(=O)/C=C/c2ccccc2)sc2c1CCC2	none
O=c1[nH]ccn1C1CCN(Cc2ccc(C(F)(F)F)cc2)CC1	none
COc1ccc(C)cc1NC(=O)c1oc2ccc(S(=O)(=O)N3CCCCC3)cc2c1C	none
O=C(Cn1cnc2onc(-c3ccc(Cl)cc3)c2c1=O)Nc1ccc(F)cc1	none
Cc1c(Cl)cccc1-n1ncc(C(=O)N2CCC(C)CC2)c1C1CCN(C(=O)OC(C)(C)C)CC1	Pf Dd2 inh 11µM
COc1ccc(Cl)c2sc(NC(=O)c3ccc(S(=O)(=O)N4CCCC4)cc3)nc12	none
CCCc1noc(CN(C)C(=O)[C@@]23CNC[C@@H]2CN(Cc2ccccc2)C3)n1	none
O=C(Cn1c(=O)c2c(n1Cc1ccccc1)CN(Cc1ccccc1)CC2)NCc1cccc(Cl)c1	none
COc1cc2[nH]c(=O)n(CCCC(=O)N3CCN(c4cccc(C(F)(F)F)c4)CC3)c(=O)c2cc1OC	none
CCC(=O)N1CCN(c2nc3c(s2)CC(C(=O)NCc2cccc(OC)c2)CC3)CC1 (centres undefined)	none
O=C1c2cnc(-c3ccc(Oc4ccccc4)cc3)nc2OCCN1CC1CC1	Pf Dd2 inh 2.8µM
CCCCN(CC)CCCNC(=O)c1cn(CC)c2ccc(S(=O)(=O)N3CCc4ccccc4C3)cc2c1=O	Pf Dd2 inh 10µM
Cn1nccc1C(=O)N1CC(COc2ccccc2)C2(C1)CN(c1ccccc1)C2 (centres undefined)	none
CC(C)c1cccc(-c2cc(NCc3ccccn3)nc3[nH]ccc23)n1	Pf Dd2 inh 8.9µM
Cc1nc(-c2cn(C3CCCN(C(=O)c4cccc(F)c4)C3)nn2)no1 (centres undefined)	none
COc1ccc(C(=O)NCC2CCN(c3cnn(C)c(=O)c3)C2)c(OC)n1 (centres undefined)	none
COc1ccc(CNC(=O)c2c(C)noc2-c2cccc(F)c2)cc1	none
COc1cc2c(cc1OC)C(COc1ccccc1OC)N(C(=O)c1ccc(S(=O)(=O)N3CCCC3)cc1)CC2 (centres undefined)	Pf Dd2 inh 11.2µM
CCn1c(CO)nnc1C1CC(NC(=O)c2sccc2N)C1 (centres undefined)	none
O=C(CC1CCCC1)NC1CCN(c2cnn(Cc3ccccc3)c(=O)c2)CC1	none
CCOc1ccccc1NC(=O)c1c(NC(=O)c2ccncc2)sc2c1CCC(C(C)(C)C)C2 (centres undefined)	none
O=C(CN1C(=O)NC2(CCCCC2)C1=O)Nc1ccccc1	none
Cc1cc(C(=O)Nc2ccc(-n3c(C)nc4ccccc4c3=O)cc2)ccc1[N+](=O)[O-]	none
Cc1nc(-c2ccccc2)n(Cc2cccc(C(F)(F)F)c2)c(=O)c1CCO	none
O=C(CCC1CCCC1)NC1CCN(C(=O)N2CC3CC(C2)[C@H]2CCCC(=O)N2C3)CC1 (some centres undefined)	none
COc1nccnc1NC1CCN(C(=O)NC2CCCC2)CC1	none
COc1ccc(S(=O)(=O)N2CCC(CC(=O)NCc3ccccc3)C2)cc1OC (centres undefined)	none
CCN(CCCNC(=O)c1cc2c(=O)n(CC)c3ccccc3c2s1)c1ccccc1	none
CCCCN(C)CC(O)Cn1cc(/C=C/C(=O)c2ccc(OCC)cc2)c2ccccc21 (centres undefined)	Pf Dd2 inh 3.5µM
O=C(NCC1CC1)c1cccc(OC2CN(Cc3ccc(OC(F)(F)F)cc3)C2)c1	Pf Dd2 inh 8.9µM
Cc1cc(C)cc(C(=O)Nc2cccc(-c3nnc4n3CCCC4)c2)c1	Pf Dd2 inh 3.2µM
COc1nc2c(cc1CNC(=O)CN1CCOCC1)C(=O)N(C1CCCC1)C2	none
Cc1cccc(C)c1NC(=O)Cn1c(=O)n(Cc2ccccc2)c(=O)c2c(C)c(C(=O)N(C)C)sc21	Pf Dd2 inh 8.9µM
Cc1cc2cc(C(=O)N3CCC4(CC3)C(=O)N(C)c3ccccc34)ccc2o1	none
N#Cc1cccc(NC(=S)N[C@H]2CO[C@H]3[C@@H]2OC[C@@H]3n2nnnc2Oc2ccccc2)c1	none
CNC(=O)N1CCC(C2CCN(Cc3ccncc3)C2)CC1 (centres undefined)	none
